According to PubChem BioAssay (NCATS):
Results filed as inconclusive are left out. The source made the active and inactive calls. The call rests on the fitted dose curve; in most records, active means well fitted curve in the direction sought with a large enough effect; inconclusive means small, poorly fitted or top-dose-only effect, or another doubt; inactive means no such curve, though single readings can be large; an effect the other way counts as inactive or inconclusive.

Key:
[1] = target: ATP-dependent 6-phosphofructokinase (Trypanosoma brucei brucei) (UniProt O15648); assay: qHTS Assay to Find Inhibitors of T. brucei phosphofructokinase: hit validation (AID 492961);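 further: luminescence reports ADP formed as PFK phosphorylates fructose-6-phosphate with ATP; on the % scale 0 is the no-effect control and ±100 the full control effect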
Sequence of ATP-dependent 6-phosphofructokinase (Trypanosoma brucei brucei) (O15648 whole entry, looked up): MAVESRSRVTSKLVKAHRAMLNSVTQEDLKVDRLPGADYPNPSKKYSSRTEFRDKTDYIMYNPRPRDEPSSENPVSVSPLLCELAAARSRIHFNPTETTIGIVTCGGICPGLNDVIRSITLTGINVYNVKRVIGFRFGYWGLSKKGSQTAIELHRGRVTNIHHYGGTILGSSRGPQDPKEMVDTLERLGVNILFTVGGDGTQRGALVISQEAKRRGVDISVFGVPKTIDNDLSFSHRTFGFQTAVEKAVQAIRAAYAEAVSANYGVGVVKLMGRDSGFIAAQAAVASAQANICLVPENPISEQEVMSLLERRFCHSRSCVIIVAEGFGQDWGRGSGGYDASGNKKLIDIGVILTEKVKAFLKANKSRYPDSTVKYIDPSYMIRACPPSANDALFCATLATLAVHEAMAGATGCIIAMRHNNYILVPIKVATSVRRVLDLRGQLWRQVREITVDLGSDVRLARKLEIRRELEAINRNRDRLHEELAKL
Summary of the method: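 In this biochemical qHTS validation, titrated compounds were tested against 1.25 nM PFK with 0.1 mM ATP and 0.5 mM F6P. Percent activity came from controls lacking or containing enzyme.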

[2] = target: Luciferin 4-monooxygenase (Photinus pyralis) (UniProt P08659); assay: Biochemical firefly luciferase enzyme assay for NPC (AID 624030);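 further: purified P. pyralis luciferase at 10 nM with luciferin and ATP substrate; 0% = DMSO and -100% = full luciferase inhibition by PTC124 control; nearly all actives have a fitted effect of over 70% in size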
Sequence of Luciferin 4-monooxygenase (Photinus pyralis) (P08659 whole entry, looked up): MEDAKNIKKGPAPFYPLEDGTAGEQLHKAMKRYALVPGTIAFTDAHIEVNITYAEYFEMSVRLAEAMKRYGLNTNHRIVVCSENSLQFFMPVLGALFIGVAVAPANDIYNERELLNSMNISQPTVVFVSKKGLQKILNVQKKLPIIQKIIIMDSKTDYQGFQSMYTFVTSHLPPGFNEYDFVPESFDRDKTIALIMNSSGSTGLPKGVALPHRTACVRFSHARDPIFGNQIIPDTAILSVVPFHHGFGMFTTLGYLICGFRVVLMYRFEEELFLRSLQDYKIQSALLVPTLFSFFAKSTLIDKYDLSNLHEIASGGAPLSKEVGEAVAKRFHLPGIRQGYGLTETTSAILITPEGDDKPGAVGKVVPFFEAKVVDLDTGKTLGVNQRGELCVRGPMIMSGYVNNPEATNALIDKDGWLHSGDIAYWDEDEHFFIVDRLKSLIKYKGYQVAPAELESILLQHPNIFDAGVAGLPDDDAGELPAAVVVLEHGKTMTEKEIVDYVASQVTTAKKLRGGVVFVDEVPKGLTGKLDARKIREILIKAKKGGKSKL
Summary of the method: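 Direct inhibition of firefly luciferase enzyme (10 nM final, 50 mM Tris Acetate) assessed by luminescence within 5 minutes. Percent activity scaled between DMSO and PTC124 positive control, with concentration-effect curves classified by fit quality and response.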

[3] = qHTS profiling for inhibitors of Plasmodium falciparum proliferation (AID 504749); further: potency means the concentration at half of the fitted maximal effect;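 on activity, negative = inhibition: 0% = DMSO vehicle and full inhibition = artemisinin control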; on all read-outs here: nearly all actives have a fitted effect of over 60% in size; details: P. falciparum in erythrocytes, SYBR Green DNA, 72 h; for activity, negative = inhibition: at 28.7 µM (top of the series)
Summary of the method: (§1)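 Infected RBCs, 0.3% parasitemia/2.5% Hct final; cpd 72 h, 37 C, 5% CO2; lysis buffer with saponin/triton/SYBR Green I, o/n RT dark; FI 485/535; norm. to artemisinin (0.29 uM) and DMSO.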

CP192 = assay: as above; details: P. falciparum in erythrocytes, SYBR Green DNA, 72 h; series mostly up to 28.7 µM
Summary of the method: as §1

CP201 = assay: as above; details: P. falciparum in erythrocytes, SYBR Green DNA, 72 h; series mostly up to 28.7 µM
Summary of the method: as §1

CP203 = assay: as above; details: P. falciparum in erythrocytes, SYBR Green DNA, 72 h; series mostly up to 28.7 µM
Summary of the method: as §1

CP211 = assay: as above; details: P. falciparum in erythrocytes, SYBR Green DNA, 72 h; series mostly up to 28.7 µM
Summary of the method: as §1

CP262 = assay: as above; details: P. falciparum in erythrocytes, SYBR Green DNA, 72 h; series mostly up to 28.7 µM
Summary of the method: as §1

CP269 = assay: as above; details: P. falciparum in erythrocytes, SYBR Green DNA, 72 h; series mostly up to 28.7 µM
Summary of the method: as §1

CP315 = assay: as above; details: P. falciparum in erythrocytes, SYBR Green DNA, 72 h; series mostly up to 28.7 µM
Summary of the method: as §1

CP325 = assay: as above; details: P. falciparum in erythrocytes, SYBR Green DNA, 72 h; series mostly up to 28.7 µM
Summary of the method: as §1

CP329 = assay: as above; details: P. falciparum in erythrocytes, SYBR Green DNA, 72 h; series mostly up to 28.7 µM
Summary of the method: as §1

ECU = assay: as above; details: P. falciparum in erythrocytes, SYBR Green DNA, 72 h; series mostly up to 28.7 µM
Summary of the method: as §1

FAB9 = assay: as above; details: P. falciparum in erythrocytes, SYBR Green DNA, 72 h; series mostly up to 28.7 µM
Summary of the method: as §1

PC49 = assay: as above; details: P. falciparum in erythrocytes, SYBR Green DNA, 72 h; series mostly up to 28.7 µM
Summary of the method: as §1

Dd2 = assay: as above; details: P. falciparum in erythrocytes, SYBR Green DNA, 72 h; series mostly up to 28.7 µM
Summary of the method: as §1

CC1OC(OC2C(O)CC(OC3C(O)CC(OC4CCC5(C)C(CCC6C5CCC5(C)C(C7=CC(=O)OC7)CCC65O)C4)OC3C)OC2C)CC(O)C1O (configuration not stated)
inactive: Potency [1] | Potency [2] | activity, negative = inhibition ([3]; parasite line A) 1.31% | activity, negative = inhibition ([3]; parasite line B) 5.82% | Potency (CP192) | Potency (CP201) | Potency (CP203) | Potency (CP211) | Potency (CP262) | Potency (CP269) | Potency (CP315) | Potency (CP325) | Potency (CP329) | Potency (ECU) | Potency (FAB9) | Potency (PC49)

CC1CCC(O)C/C1=C\C=C1/CCCC2(C)C1CCC2C(C)/C=C/C(C)C(C)C (configuration not stated)
inactive: Potency [1] | Potency [2] | activity, negative = inhibition ([3]; parasite line A) -1.73% | activity, negative = inhibition ([3]; parasite line B) -28.9% | Potency (CP192) | Potency (CP201) | Potency (CP203) | Potency (CP211) | Potency (CP262) | Potency (CP269) | Potency (CP315) | Potency (CP325) | Potency (CP329) | Potency (Dd2) | Potency (FAB9) | Potency (PC49)

C[N+]12CCCC[C@@H]1CCC(=C(c1cccs1)c1cccs1)C2 (some centres not stated)
inactive: Potency [1] | Potency [2] | Potency (CP262)
active: Potency ([3]; parasite line A) 10 µM | Potency ([3]; parasite line B) 12.6 µM | Potency (CP192) 10.7 µM | Potency (CP203) 16.9 µM | Potency (CP211) 13.5 µM | Potency (CP269) 13.5 µM | Potency (ECU) 1 µM | Potency (FAB9) 11.2 µM | Potency (PC49) 10 µM

CC1=C(C/C=C(\C)CCCC(C)CCCC(C)CCCC(C)C)C(=O)c2ccccc2C1=O (configuration not stated)
active: Potency (Dd2) 8.91 µM
inactive: Potency [1] | Potency [2] | activity, negative = inhibition ([3]; parasite line A) -26.3% | Potency (CP192) | Potency (CP201) | Potency (CP203) | Potency (CP211) | Potency (CP262) | Potency (CP269) | Potency (CP315) | Potency (CP325) | Potency (CP329) | Potency (ECU) | Potency (FAB9) | Potency (PC49)

COc1cc(/C=C2\CCC/C(=C\c3ccc(O)c(OC)c3)C2=O)ccc1O
inactive: Potency [1] | Potency (CP262)
active: Potency ([3]; parasite line A) 11.2 µM | Potency ([3]; parasite line B) 10 µM | Potency (CP211) 16.9 µM | Potency (CP269) 10.7 µM | Potency (CP315) 19 µM | Potency (Dd2) 11.2 µM | Potency (ECU) 11.2 µM | Potency (PC49) 11.2 µM

OC[C@@H](O)C(O[C@@H]1O[C@@H](CO)[C@H](O)[C@H](O)[C@H]1O)[C@H](O)[C@@H](O)CO (some centres not stated)
inactive: Potency [1] | Potency [2] | activity, negative = inhibition ([3]; parasite line A) 12% | activity, negative = inhibition ([3]; parasite line B) 4.36% | Potency (CP192) | Potency (CP201) | Potency (CP203) | Potency (CP211) | Potency (CP262) | Potency (CP269) | Potency (CP315) | Potency (CP325) | Potency (CP329) | Potency (Dd2) | Potency (ECU) | Potency (FAB9) | Potency (PC49)

COC(=O)C1C2CC3c4[nH]c5cc(OC)ccc5c4CCN3CC2CC(OC)C1OC (configuration not stated)
inactive: Potency [1] | Potency [2] | activity, negative = inhibition ([3]; parasite line A) 2.01% | activity, negative = inhibition ([3]; parasite line B) -6.18% | Potency (CP192) | Potency (CP201) | Potency (CP203) | Potency (CP211) | Potency (CP262) | Potency (CP269) | Potency (CP315) | Potency (CP325) | Potency (CP329) | Potency (Dd2) | Potency (ECU) | Potency (FAB9) | Potency (PC49)

Nc1nc(Cl)nc2c1ncn2[C@@H]1O[C@H](CO)[C@H](O)C1F (some centres not stated)
inactive: Potency [1] | Potency [2] | activity, negative = inhibition ([3]; parasite line A) -2.17% | Potency (CP192) | Potency (CP201) | Potency (CP203) | Potency (CP211) | Potency (CP262) | Potency (CP269) | Potency (CP315) | Potency (CP325) | Potency (CP329) | Potency (Dd2) | Potency (ECU) | Potency (FAB9) | Potency (PC49)

CCCCC(=O)OC1CCC2C3CCc4cc(O)ccc4C3CC[C@]12C (some centres not stated)
inactive: Potency [1] | Potency [2] | activity, negative = inhibition ([3]; parasite line A) -29.6% | Potency (CP192) | Potency (CP201) | Potency (CP203) | Potency (CP211) | Potency (CP262) | Potency (CP269) | Potency (CP315) | Potency (CP325) | Potency (CP329) | Potency (ECU) | Potency (FAB9) | Potency (PC49)

CC1(C)SC2[C@@H](N=CN3CCCCCC3)C(=O)N2[C@H]1C(=O)O (some centres not stated)
inactive: Potency [1] | Potency [2] | activity, negative = inhibition ([3]; parasite line A) 0.0196% | activity, negative = inhibition ([3]; parasite line B) -13% | Potency (CP192) | Potency (CP201) | Potency (CP203) | Potency (CP211) | Potency (CP262) | Potency (CP269) | Potency (CP315) | Potency (CP325) | Potency (CP329) | Potency (Dd2) | Potency (ECU) | Potency (FAB9) | Potency (PC49)
